From the supplement of paper PMC6555819

Key:
Experiment in all cases: PBM binding z-score (relative to random genomic background probes); higher = stronger binding; sequences stand for … in GC…GCGATTGACAGCGTAGAATGAAGG
[1] = tested on: FXR:RXRa (NR concentration 270 nM, RXRa partner concentration 90 nM)
In short: (§1)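 Binding z-scores take random background probes as their reference. They come from custom Agilent 4×180K protein-binding microarrays incubated 1 h with ligand-free nuclear receptor dimers, with antibodies against each partner (one per run) detecting binding. Scanned fluorescence was regression-normalized.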

[2] = tested on: LXRa:RXRa (NR concentration 270 nM, RXRa partner concentration 90 nM)
In short: as §1

[3] = tested on: LXRa homodimer (NR concentration 270 nM)
In short: as §1

[4] = tested on: LXRb:RXRa (NR concentration 270 nM, RXRa partner concentration 90 nM)
In short: as §1

[5] = tested on: LXRb homodimer (NR concentration 270 nM)
In short: as §1

[6] = tested on: PPARa:RXRa (NR concentration 270 nM, RXRa partner concentration 90 nM)
In short: as §1

[7] = tested on: PPARg:RXRa (NR concentration 180 nM, RXRa partner concentration 90 nM)
In short: as §1

[8] = tested on: PPARg:RXRa 270nM:90nM, anti-RXR (NR concentration 270 nM, RXRa partner concentration 90 nM)
In short: as §1

[9] = tested on: PPARg:RXRa 30nM:10nM, anti-RXR (NR concentration 30 nM, RXRa partner concentration 10 nM)
In short: as §1

[10] = tested on: PPARg:RXRa 90nM:30nM, anti-RXR (NR concentration 90 nM, RXRa partner concentration 30 nM)
In short: as §1

[11] = tested on: PPARg:RXRa DBDmut IVT, anti-RXR (DBD mutation: RXRa K156A/R161A, NR concentration 270 nM, RXRa partner concentration 90 nM)
In short: as §1

[12] = tested on: PPARg:RXRa IVT, anti-PPARg (NR concentration 270 nM, RXRa partner concentration 90 nM)
In short: as §1

[13] = tested on: PPARg DBDmut:RXRa IVT, anti-PPARg (DBD mutation: PPARg1 K132A/R137A, NR concentration 270 nM, RXRa partner concentration 90 nM)
In short: as §1

[14] = tested on: PPARg DBDmut IVT, anti-PPARg (DBD mutation: PPARg1 K132A/R137A, NR concentration 270 nM)
In short: as §1

[15] = tested on: PPARg homodimer (NR concentration 180 nM)
In short: as §1

[16] = tested on: PXR:RXRa (NR concentration 270 nM, RXRa partner concentration 90 nM)
In short: as §1

[17] = tested on: PXR homodimer (NR concentration 270 nM)
In short: as §1

[18] = tested on: RARa:RXR (NR concentration 270 nM, RXRa partner concentration 90 nM)
In short: as §1

[19] = tested on: RARa homodimer (NR concentration 270 nM)
In short: as §1

[20] = tested on: RARb:RXRa (NR concentration 270 nM, RXRa partner concentration 90 nM)
In short: as §1

Sequence	PBM binding z-score [1]	PBM binding z-score [2]	PBM binding z-score [3]	PBM binding z-score [4]	PBM binding z-score [5]	PBM binding z-score [6]	PBM binding z-score [7]	PBM binding z-score [8]	PBM binding z-score [9]	PBM binding z-score [10]	PBM binding z-score [11]	PBM binding z-score [12]	PBM binding z-score [13]	PBM binding z-score [14]	PBM binding z-score [15]	PBM binding z-score [16]	PBM binding z-score [17]	PBM binding z-score [18]	PBM binding z-score [19]	PBM binding z-score [20]
ACTAGCAGGCCAAGTGTGGGTCACTCAAACAAAG	-0.167	0.206	-0.486	0.691	-0.959	2.19	0.66	1.38	-0.102	0.685	2.05	2.79	-0.334	-0.527	0.309	0.546	-0.107	1.35	-1.55	1.79
ATCTCTAGGTAAAGTTCAGTGAGAGATCGATAGA	1.25	1.82	1.42	0.981	0.57	2.42	3.37	3.95	2.06	3.46	2.11	2.62	1.04	0.672	1.57	1.77	1.52	1.01	0.975	2.58
TCGGACAGGTGAAGGTAACTCAGGTACGCAGTCG	0.451	1.52	0.174	0.636	-0.839	0.988	0.599	1.57	2.75	1.87	2.03	1.01	-0.211	-0.574	0.536	0.407	0.228	0.44	0.257	1.45
ATCTCTAGGTAAAGATAGTTCAGTCAATGCAAAT	0.395	4.34	0.831	0.948	0.433	0.518	0.623	0.469	0.292	0.471	2.07	1.73	0.964	1	0.843	1.05	0.38	0.522	0.556	0.692
TTACCAAGGTGAGCTGCGGTCGTTGATCCAACTC	0.391	0.351	-0.281	-0.0836	-1.32	0.597	-0.444	-0.0826	-0.536	-0.439	0.329	1.64	0.125	-0.586	-0.584	1.38	-0.459	0.61	-0.775	1.07
CCTTCTGGGCCACGAAAGGTCATTGATTCAGTGA	4.23	5.51	4.66	4.55	0.628	4.97	3.74	4.4	1.82	3.94	5.63	5.14	1.99	2.08	5.35	5.74	1.61	5.44	2.53	4.21
CCTTACGGGTCAAGGTTATTGCACGGGTGGTACG	5.1	3.67	0.262	2.96	0.000433	4.77	4.52	4.63	2.03	3.46	2	3.61	-0.367	-0.115	2.22	3.62	0.512	4.2	0.978	4.12
AATACAGGGTAATCGTAGGCCAGAGTACGCACAG	0.175	1.34	-0.0914	0.309	-0.0115	0.447	1.25	0.792	0.499	0.377	2.12	2.19	0.939	0.00215	-0.0424	0.0668	0.0801	0.578	0.101	0.525
CGAACTACGTCAAGGACAGTGAATCTCCGCACGC	-0.000991	-0.458	0.0307	-0.729	-0.268	-0.387	0.65	-0.549	-0.403	-0.799	-0.146	-0.464	-0.384	-0.387	-0.76	-0.445	0.128	-0.00341	-0.551	0.27
ATCTCTAGGTAACAAATTCAGTGAAAGAGAGGAC	0.723	0.714	0.441	0.288	1.15	0.552	0.558	0.598	0.83	0.732	2.5	2.57	1.67	1.65	0.744	0.225	0.486	0.657	1.4	0.701
TCGAGCAGGTTAGTCGGGGCATTCAGCCAACATA	-0.0429	-0.284	-0.517	0.593	-0.865	0.572	-0.408	-0.00465	0.101	0.383	0.239	0.431	-0.862	-0.407	-0.0263	0.125	-0.131	0.109	-0.676	0.557
TTACCATGGTGAAGGTCGTTGATCCCTCTGTAGA	1.59	1.54	-0.212	1.35	-0.704	1.64	1.06	2.74	1.09	2.44	-0.0288	0.772	-0.132	-0.462	0.317	1.1	0.0781	0.942	-0.727	0.811
CGTCCAAGGTCAGAGAGGTCAGAGAATGCCGAGT	6.45	5.34	3.4	4.53	0.508	5.1	3.75	4.28	1.33	3	2.84	3.53	0.0352	-0.116	4.06	6.31	11.8	5.66	1.75	5.18
ACTATTAGTTGAGAGGAGGGCAACCGATAGGTTG	0.181	-0.0431	0.0481	-0.187	0.248	0.335	0.512	0.15	0.176	0.106	0.402	0.862	0.559	0.202	0.333	0.447	0.403	0.168	0.97	0.991
TTACGAAGGTGAAGGTCGTTGATCCCTCTGTAGA	2.35	1.9	-0.207	1.48	-0.709	2.66	2.48	3.86	2.7	3.16	1.43	2.62	0.0113	-0.332	0.462	1.58	-0.113	1.68	-0.46	2.23
TAGCCTAGGTCATGCGGGCCATTATAGTGTCGGC	4.23	3.27	0.473	1.96	-0.482	3.6	2.62	2.47	0.148	1.56	2.07	2.84	0.0501	-0.158	0.864	1.97	0.0749	2.7	-0.379	3.69
ATCTCTTGGTAAAGTTCAGTGAAAGATCGATAGA	1.08	2.09	1.65	1.6	1.5	1.69	1.54	3.02	1.39	2.65	0.216	0.63	1.4	1.94	1.76	2.41	2.31	1.63	1.65	2.82
TAGCCTAGGTCAGTGGGCCAGTATAGTACGCATC	0.672	0.503	-0.786	0.274	-0.999	2.11	2.47	2.57	0.337	1.47	2.3	3.72	-0.247	0.15	0.486	0.1	-0.662	0.533	-1.07	3.01
ATAATGAGGTTATACGTAGATCAGGGAAGAAAGT	2.27	2.55	0.45	1.89	0.893	3.42	2.56	2.38	0.895	1.89	4.24	2.58	2.03	2.05	0.998	1.7	0.97	2.12	1.63	1.75
ACACCAAGGTGATCGTGAGGTCGTTGATACTAAC	1.59	1.28	0.495	1.38	-0.254	1.62	0.514	0.34	-0.275	0.0177	0.605	1.04	-0.599	0.153	0.72	2.98	1.07	2.18	0.0851	1.47
CCTTACGGGTCAAGGTTCTAGCACGGGTGGTACG	5.14	3.35	-0.039	2.64	-0.204	4.86	4.7	5.18	2.28	4.24	1.5	3.25	0.0121	-0.395	2.56	2.98	-0.35	3.97	0.251	4.05
ACAGACAGGTGAGTGAAGATAACTCAGCTGGACG	-0.343	-0.53	-0.558	-0.776	-0.749	-0.453	0.887	-0.267	0.137	-0.0703	0.148	0.126	0.243	0.332	-0.119	-0.523	-0.597	-0.226	0.147	0.137
GGAACGAGGGCATTCGATTTGATAGCATGGCGAT	0.98	0.589	-0.512	0.472	-0.24	1.49	1.13	1.23	0.159	0.731	3.33	2.39	0.437	-0.411	0.257	0.991	0.161	0.538	-0.351	1.96
ACTATTAGTTGACTTAGGGCAACTGATACGACGC	0.17	0.0575	0.162	0.0522	0.38	0.0544	0.858	0.0451	0.501	0.431	-0.0413	0.813	1.58	1.31	0.722	0.176	0.201	0.431	0.297	1.01
AGTCAAAGTTCATCTAGGTAACGTAAGATATGCT	6.73	6	5.07	3.62	1.73	4.84	6.6	6.14	3.3	5.53	1.19	3.69	1.19	1.17	3.13	5	7.49	3.72	2	5.01
TCGAGTAGTTTAGTCGGGGCATTCAGCCAACATA	-0.125	-0.295	-0.441	0.256	-0.38	0.346	-0.694	0.0847	0.837	0.633	1.24	-0.182	-0.281	-0.699	-0.472	0.139	-0.0137	0.146	-0.408	0.0588
